PKM2 activator – activators of human pyruvate kinase M2; P14618; purified PKM2, Kinase-Glo ATP luminescence, activation; response scale: 0% is enzyme alone, no compound; Potency, µM (series often up to 57.5 µM), for inactives: at the top dose activation, usual class: activators; 260,000 tested, 0.34% active; further: on the % scale 0 is the no-effect control and ±100 the full control effect; nearly all actives have a fitted effect of over 55% in size
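ATP formation by purified human PK-M2, quantified via coupled luciferase luminescence after 1 h at room temperature with 0.1 mM ADP and 0.5 mM PEP final.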
A-T KAP1 phos – potential ataxia-telangiectasia treatments restoring KAP-1 phosphorylation; F2112 A-T fibroblasts, KAP-1 phosphorylation AlphaLISA; neocarzinostatin DNA damage 30 min before lysis; 320,000 tested, 0.19% active; Potency, µM (series often up to 57.5 µM), inactives show at the highest dose activation, most hits filed as activators; AID 485349; further: % of control where 0% means no effect; nearly all actives have a fitted effect of over 45% in size
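ATM-like activity read as KAP-1 phosphorylation via AlphaLISA donor/acceptor antibody pairs after lysis and 6 hr at 25C. Cells were ATM-null patient fibroblasts (F2112, hTERT), dosed 60 min, then exposed to the DSB inducer NCS for 30 min.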
Pin1 inhibitor – inhibitors of human Pin1. Q13526. 390,000 tested, 0.009% active. Pin1 FP peptide displacement, HiFluor488, 10 min. Potency, µM (top dose mostly 115 µM), for the others: at the highest dose activity, negative = inhibition, usual class: inhibitors; active means well fitted inhibition curve with a large enough effect in the polarisation, with a control signal flat, not every such curve was filed as active; inconclusive means small, poorly fitted or top-dose-only effect, or effect the other way, or a change in a side signal; inactive means no such curve, though single readings can be large or run the other way; the % refers to the polarisation; further: on the % scale 0 is the no-effect control and ±100 the full control effect
Target sequence (Q13526 whole entry, looked up): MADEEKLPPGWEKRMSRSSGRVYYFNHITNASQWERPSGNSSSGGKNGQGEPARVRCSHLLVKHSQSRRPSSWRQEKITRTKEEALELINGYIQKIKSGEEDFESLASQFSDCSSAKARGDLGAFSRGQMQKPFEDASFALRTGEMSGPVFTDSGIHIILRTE
TSG101-PTAP inh – blocks PTAP/TSG101 interaction to inhibit HIV-1 budding. 340,000 tested, under 10 active. Fluorescence polarization, FITC-PTAP peptide / Tsg101 binding. AID 493005. Potency, µM (titrated, usually from 115 µM), for the others: at the top dose activity change, negative = inhibition, hits mostly inhibitors; active means well fitted inhibition curve with a large enough effect in the main read-out, with a control signal flat, not every such curve was filed as active; inconclusive means small, poorly fitted or top-dose-only effect, or effect the other way, or a change in a side signal; inactive means no such curve, though single readings can be large or run the other way; further: % of control where 0% means no effect
Target sequence (Q99816 whole entry, looked up): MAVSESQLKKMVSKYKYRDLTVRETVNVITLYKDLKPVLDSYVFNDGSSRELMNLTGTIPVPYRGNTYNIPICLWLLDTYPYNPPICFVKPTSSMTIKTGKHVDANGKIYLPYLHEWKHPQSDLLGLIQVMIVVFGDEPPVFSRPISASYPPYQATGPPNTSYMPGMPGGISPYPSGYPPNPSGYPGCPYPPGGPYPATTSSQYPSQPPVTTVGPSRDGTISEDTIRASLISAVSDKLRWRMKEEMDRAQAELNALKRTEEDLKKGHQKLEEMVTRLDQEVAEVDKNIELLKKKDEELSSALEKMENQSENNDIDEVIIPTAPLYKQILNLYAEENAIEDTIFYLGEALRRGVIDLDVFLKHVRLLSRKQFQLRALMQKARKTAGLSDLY
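Fluorescence anisotropy tracks displacement of a FITC-tagged PTAP peptide (50 nM) from the Tsg101 binding domain (10 uM), following a 20 min room-temperature incubation at pH 7.5.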
* = called active by the depositor; ? = inconclusive; . = no result given; [ ] = remark or other dose. This is a sample that favours compounds with a hit; in the whole collection about 0.39% have one here. Unless noted, the call rests on the fitted dose curve; in most records, active means well fitted activation curve with a large enough effect; inconclusive means small, poorly fitted or top-dose-only effect; inactive means no such curve, though single readings can be large or run the other way. Potency means the concentration at half of the fitted maximal effect.

SMILES	PKM2 activator	A-T KAP1 phos	Pin1 inhibitor	TSG101-PTAP inh
COCCNc1nc2c(c(=O)n(C)c(=O)n2C)n1Cc1cccc(C)c1	-1%	8%	2%	-7%
O=C1Cc2cc(S(=O)(=O)N3CCN(c4ccc(Cl)cc4)CC3)ccc2N1	.	.	-8%[230 µM]	.
O=C(c1ccc(S(=O)(=O)c2ccccc2Cl)c([N+](=O)[O-])c1)N1CCN(Cc2ccccc2)CC1	11µM*	0%	6%	1%
COc1ccc(Br)cc1/C=C/C(=O)Nc1ccc2ccccc2c1	-4%	0%	10%	-1%
O=C(COC(=O)c1ccc(NS(=O)(=O)c2cccs2)cc1O)NCc1ccccc1	22µM*	5%	9%	-1%
CN(C)c1cccc(S(=O)(=O)N2CCCN(S(=O)(=O)c3ccc4c(c3)OCCO4)CC2)c1	.	.	19%	.
COc1ccc([C@H]2[C@H](c3ccccc3)C(=O)N2Cc2ccccc2)cc1COc1ccc(NC(C)=O)cc1	.	.	51%	.
COC(=O)N1C(=O)[C@@](CC(C)C)(c2ccccc2)N1C(=O)OC	3%	35µM*	.	.
O=C1C=CC(=O)N1c1cccc(-c2ccccc2)c1	3.2µM*	?	57%	3%
CC(C)c1ccc(NC(=O)C(c2ccccc2)N2CC(=O)Nc3ccccc32)cc1 (stereo not drawn)	3%	35µM*	11%	-5%
COc1ccc(C2Nc3ccccc3C(=O)N2Cc2ccccc2C)cc1COc1ccc(NC(C)=O)cc1 (stereo not drawn)	.	.	8%	.
CC1(C)CCC[C@]2(C)[C@H]3CC(=O)O[C@]3(C)CC[C@@H]12	.	1%	1%	-1%
O=C(CSc1nnc(-c2cccnc2)s1)Nc1ccccc1	14µM*	0%	-11%	-1%
Cc1cc(NC(=O)CSc2nnc(-c3ccccc3)o2)no1	26%	-3%	0%	-5%
Cc1cc2c(s1)c1cnn(Cc3c(F)c(F)c(C)c(F)c3F)c(=O)c1n2C	.	.	4%	.
O=C(Nc1ccc(Cl)cc1Cl)c1csc(-c2cccnc2)n1	0%	40µM*	-7%	3%
CC(=O)N1CCc2cc(S(=O)(=O)Nc3cccc(C(F)(F)F)c3)ccc21	25µM*	-5%	?	0%
CCCCCOC(=O)Nc1ccc(S(=O)(=O)Nn2cnnc2)cc1	4.5µM*	14%	-12%	-10%
COc1cccc(C2c3c(ncn(-c4ccccc4-c4ccccc4)c3=N)Oc3ccc4ccccc4c32)c1 (stereo not drawn)	.	.	17%	.
O=S(=O)(c1ccc2c(c1)OCCO2)N1CCN(c2nc(-c3ccccc3)nc3ccccc23)CC1	.	.	-7%	.
COc1ccccc1NC(=O)CN(c1ccc([N+](=O)[O-])cc1)S(=O)(=O)c1ccccc1	10µM*	2%	3%	0%
Cc1ccccc1C(=O)Nc1nnc(CC(=O)N/N=C/c2ccco2)s1	3%	16µM*	31%	1%
COc1ccc(OC)c(/C=N/NC(=O)c2cc(-c3ccc(C)o3)nc3ccccc23)c1	7.9µM*	0%	28%	-2%
c1ccc2c(c1)Oc1cccc3cccc-2c13	1%	10µM*	0%	3%
O=C(NCc1nnc2c(C(F)(F)F)cc(Cl)cn12)c1ccco1	14µM*	13%	-6%	-10%
SMILES	PKM2 activator	A-T KAP1 phos	Pin1 inhibitor	TSG101-PTAP inh
Fc1cccc(Cl)c1CNC(c1ccccc1)c1ccccc1	-18%	32µM*	4%	-4%
Cn1cnnc1Sc1cc(N2CCN(S(=O)(=O)c3ccc(Cl)c(Cl)c3)CC2)ccc1[N+](=O)[O-]	2.8µM*	-4%	0%	-9%
CN1CCN(C2=C(Cl)C(=O)c3ccccc3C2=O)CC1	.	.	67µM*	-16%
Cc1nc(C(=O)NCCC(C)C)sc1C1(C)CC(c2ccccc2)=NO1 (stereo not drawn)	-16%	40µM*	?	-1%
CCC(=O)Nc1cccc(C(=O)/C=C/c2cc(Br)ccc2OC)c1	3%	35µM*	5%	-6%
CCCn1nc(NC(=O)c2ccncc2)c2cc3ccccc3nc21	-6%	13%	-10%	-2%
CN(C)/C=C(\C(=O)c1ccccc1)c1nnnn1-c1ccccc1	4%	5%	-1%	1%
Oc1ccc(COc2ccccc2Cl)c2cccnc12	.	.	-2%	.
Cc1cccc([S+](=O)([O-])NC2CCN(C#N)CC2)c1	.	.	0%	.
COc1cccc2cc(-c3nc(-c4ccccc4)c(C)s3)c(=O)oc12	.	.	0%	.
CN(C)S(=O)(=O)c1ccc(C(=O)NCCN2C(=O)S/C(=C\c3cccnc3)C2=O)cc1	16µM*	0%	-3%	1%
Cn1c2cc(Br)sc2c2cnn(Cc3ccc(F)cc3F)c(=O)c21	.	3%	4%	-2%
CC(C)(C)OC(=O)Cc1nnc(-c2nc3ccccc3[nH]2)s1	.	.	9%	.
CC(=O)Nc1sc(N/N=C\c2cccc(Cl)c2)nc1-c1cccs1	?	3%	14%	2%
NC(=O)C1CCN(c2ncc(-c3ccc4c(c3)OCO4)s2)CC1	.	.	-12%	.
O=c1oc2ccc(NS(=O)(=O)c3cccc4cccnc34)cc2s1	14µM*	-3%	-11%	-6%
CCOC(=O)c1ccc(-c2ccc3ncnc(NCc4cccs4)c3c2)o1	.	.	33%	.
O=C(c1ccc(NS(=O)(=O)c2cccc3cccnc23)cc1)N1CCCCC1	16µM*	-3%	6%	0%
CCCCn1nc(NC(=O)c2cccs2)c2cc3cc(OC)ccc3nc21	-1%	28µM*	3%	0%
OC(c1cc(C(F)(F)F)nc2c(C(F)(F)F)cccc12)C1CCCCN1 (stereo not drawn)	.	-8%	18%	-2%
CCOC(=O)CSc1nnc(-c2ccoc2C)n1-c1ccc(C)cc1	1%	4%	2%	-2%
Cc1cc2c(s1)c1cnn(Cc3cc(F)c(F)c(F)c3)c(=O)c1n2C	.	.	-7%	.
Nc1ccc(-c2nc3cc([N+](=O)[O-])ccc3o2)cc1	4%	40µM*	6%	1%
Cc1cc2nnc(SCC(=O)Nc3ccc(Cl)cc3)n2c(N)n1	?	2%	-8%	0%
c1cncc(CSc2nnc3ccc(-c4cccs4)nn23)c1	25µM*	3%	-4%	-11%
Cc1ccc(NS(=O)(=O)c2ccc3c(c2)CCN(C(=O)C(F)(F)F)C3)cc1C	.	.	1%	.
O=S(=O)(c1ccc(C(F)(F)F)cc1)N1CCN(c2nc(-c3ccccc3)nc3ccccc23)CC1	.	.	24%	.
